Counter-ions that a name gives are not always drawn.
Each molecule was assayed on Danio rerio Tg(wt1b:EGFP) embryo, pronephros (assay: fraction of imaged embryos annotated as normal kidney; higher = less nephrotoxic; extreme values may be limits of the assay). Settings: 25 µM; exposure: 24-48 hpf.
Method in brief: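 The read-out is the proportion of embryos in each treatment manually annotated as normal-kidney. Exposure ran from 24 to 48 hpf at 28.5°C in 12-well plates, using dechorionated Tg(wt1b:EGFP) zebrafish embryos in 5 mM HEPES-buffered E3 with 0.003% PTU, 0.5% DMSO and 25 μM compound. For imaging, larvae were anaesthetised with tricaine, positioned dorsally in agarose-filled 96-well plates and captured by widefield fluorescence (470 nm, 10 z-slices), with scoring done on maximum projections.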

| SMILES | fraction of imaged embryos annotated as normal kidney |
| --- | --- |
| CN1CCN(C2=Nc3ccccc3Oc3ccc(Cl)cc32)CC1 [Loxapine succinate] | 0.75 |
| Cn1c([N+](=O)[O-])cnc1COC(N)=O [Ronidazole] | 0.75 |
| CC(=O)Oc1ccccc1C(=O)Oc1ccccc1C(=O)O [Acetylsalicylsalicylic acid] | 0.833 |
| O=C(O)/C=C/c1ccc(Cn2ccnc2)cc1 [Ozagrel hydrochloride] | 0.833 |
| O=S(=O)(O)c1cc(O)ccc1O [Ethamsylate] | 0.917 |
| CCC(=O)O[C@@H](O[P@](=O)(CCCCc1ccccc1)CC(=O)N1C[C@H](C2CCCCC2)C[C@H]1C(=O)O)C(C)C [Fosinopril] | 0.7 |
| Nc1ccc(S(=O)(=O)c2ccc(N)cc2)cc1 [Dapsone] | 0.5 |
| CCCOc1ccc2[nH]c(NC(=O)OC)nc2c1 [Oxibendazol] | 0 |
| O=C(CCCCC(=O)Nc1c(I)cc(I)c(C(=O)O)c1I)Nc1c(I)cc(I)c(C(=O)O)c1I [Iodipamide] | 0.75 |
| CN1CC2c3ccccc3Oc3ccc(Cl)cc3C2C1 (stereo not given) [Asenapine maleate] | 0.583 |
| CN(C)CCC(c1ccc(Br)cc1)c1ccccn1 (stereo not given) [Brompheniramine maleate] | 1 |
| O=C1NCCN1c1ncc([N+](=O)[O-])s1 [Niridazole] | 0.833 |
| COc1ccc2cc(CCC(C)=O)ccc2c1 [Nabumetone] | 0.75 |
| Clc1ccc(C(Cn2ccnc2)OCc2csc3c(Cl)cccc23)c(Cl)c1 (stereo not given) [Sertaconazole nitrate] | 0 |
| C[C@@H](O)[C@H]1C(=O)N2C(C(=O)O)=C(SCCNC=N)C[C@H]12 [Imipenem] | 1 |

From the supplement of paper PMC7366291
